Screening data: PubChem BioAssay, several laboratories
Rows were chosen to be rich in hits. Some 12% of all compounds tested hit in one or more screens of this group.
KCC2 mod = KCC2 cotransporter modulators, thallium flux, primary screen, cell-based, HEK293 KCC2, FluoZin-2 fluorescence, MLSMR; B-score of Tl+ flux slope (higher = more flux/activation; lower = inhibition) at 10 µM; KCC2 cells, thallium flux FluoZin-2 fluorescence; AID 1456, 2008; 190,000 compounds, 2.2% hits;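 active = thallium flux slope and its plate-corrected score both differing from the plate sample mean at a set confidence after two filtering rounds, in either direction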;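 note: slope of fluorescence scaled to starting intensity during 10 to 20 s after thallium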
ROMK primary = ROMK potassium channel modulators, primary screen, cell-based, thallium flux, MLSMR library. Tet-inducible ROMK, thallium flux fluorescence; actives lie on both sides. B-score at 10 µM. 130,000 compounds, 2% hits. ATP-sensitive inward rectifier potassium channel 1 (Homo sapiens), P48048. AID 1918, 2009;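 active = signal ratio slope over the read window, or its plate-corrected B-score, at least 3 SD from the plate mean, either direction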;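 note: B-score of the F/F0 ratio slope over 7 to 12 s after thallium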
Target sequence (P48048 whole entry, looked up): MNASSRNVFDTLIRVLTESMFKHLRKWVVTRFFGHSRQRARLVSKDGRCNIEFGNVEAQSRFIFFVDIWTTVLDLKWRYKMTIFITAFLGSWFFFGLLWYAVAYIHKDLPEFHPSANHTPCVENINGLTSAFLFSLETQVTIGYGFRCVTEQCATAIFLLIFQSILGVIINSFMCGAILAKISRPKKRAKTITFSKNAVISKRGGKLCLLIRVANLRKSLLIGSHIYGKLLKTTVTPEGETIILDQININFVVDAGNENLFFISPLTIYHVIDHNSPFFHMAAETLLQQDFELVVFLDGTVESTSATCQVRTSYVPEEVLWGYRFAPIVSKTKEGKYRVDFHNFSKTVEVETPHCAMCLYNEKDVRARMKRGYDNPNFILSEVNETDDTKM
Lmaj promast = Leishmania major promastigote growth inhibition, primary screen; Leishmania major promastigotes, resazurin fluorescence viability; inhibition, % at 10 µM; 200,000 compounds, 9% hits; AID 1063, 2008; in the data active = inhibition above about 50%;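 note: promastigotes grown with compound for 44 hours at 28 °C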
Calpain2 inh = inhibitors of pig calpain II, primary screen, biochemical, fluorogenic peptide substrate, 1536-well; purified calpain II, 30 min; inhibition, % at 16 µM; 220,000 compounds, 0.37% hits;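 active = inhibition above about 50%, limit read from the data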
WT yeast gro inh = growth inhibition of WT strain, primary screen, mitochondrial fusion inhibitor project, WT and mutant strains, chemical genetic. mitochondrial fusion phenotypic screen. inhibition, % at 10 µM. 190,000 compounds, 2.1% hits; in the data active = inhibition above about 58%; tested in S. cerevisiae
The depositor's hits bear a star; i = inactive; nt = no result given.

SMILES	KCC2 mod	ROMK primary	Lmaj promast	Calpain2 inh	WT yeast gro inh
CNC(=S)N1CCN(c2ccc(Cl)c(Cl)c2)CC1	-0.68	-0.055	12	20	40
CCCCCOC(=O)c1ccc(NC(=O)c2ccco2)cc1	-0.047	-1.6	-2	5	70*
COc1cc(/C=N/S(=O)(=O)CCc2ccccc2)cc(OC)c1O	1.2	nt	-4	-12	4
CCOc1ccc(C(C)NC(=O)Cc2ccccc2F)cc1OCC (stereo not drawn)	-0.00081	1.7	5	11	-8
CCOC(=O)Nc1cccc(NC(=O)c2ccccc2F)c1	0.63	nt	-3	26	-9
Cc1ccccc1-c1nc2cc(N)ccc2o1	nt	nt	6	-189	2
O=C(CN1CCCC1)NC12CC3CC(CC(C3)C1)C2	-0.13	-0.088	51*	0	-9
COc1cc(C(=O)Nc2cccc(-c3nnc(-c4ccco4)o3)c2)ccc1OC(C)=O	-0.37	0.42	30	40	3
O=[N+]([O-])c1ccc(SCCO)nc1SCCO	-0.24	nt	nt	11	nt
O=c1c2cc(N3CCOCC3)ccc2[nH]c(=S)n1CCN1CCCC1	0.14	0.021	15	i	-3
Cc1sc(N)c(C(=O)c2ccccc2Cl)c1C	-3.5	0.1	4	22	7
CC(O)c1nc2ccc(C(=O)O)cc2[nH]1 (stereo not drawn)	0.39	nt	nt	-2	nt
O=P(OC1CCCCC1)(OC1CCCCC1)C(O)c1ccc(Cl)cc1Cl (stereo not drawn)	1.2	0.057	52*	17	15
Fc1cccc(Cc2noc(CN3CCN(C4CCc5ccccc5C4)CC3)n2)c1 (stereo not drawn)	nt	-2.5	89*	33	26
CCCNC(=O)C1CC(=O)N(c2ccc(OCC(=O)Nc3cc(C)cc(C)c3)cc2)C1 (stereo not drawn)	nt	nt	nt	nt	16
CC(=O)Nc1cccc(-c2csc(Nc3ccc(C)cn3)n2)c1	-1.9	nt	28	-11	27
CC(=O)Nc1ccc(SCC(=O)c2cc(C)n(CC(F)(F)F)c2C)cc1	0.016	-0.8	61*	5	7
Cc1cc(C(=O)OCC(=O)N2CC(=O)Nc3ccccc32)c(C)n1-c1ccc(F)cc1	-0.83	nt	2	-23	3
COc1cc(/C(C)=N/NC(=O)CN2CCN(S(=O)(=O)c3ccc(C)cc3)CC2)ccc1O	0.044	nt	nt	-10	nt
CCn1ccnc1CN1CCc2c([nH]c3ccccc23)C1C(C)(C)C (stereo not drawn)	nt	nt	52*	30	57
CC(=O)Nc1ccc(SC[C@H](CC(C)C)N2CCN(CC(C)C)CCC2=O)cc1	0.12	nt	nt	-7	nt
CCCn1c(=N)n(CCOc2ccc(OC)cc2)c2ccccc21	0.76	nt	94*	5	-10
CCOCCCn1c(=S)[nH]c2cc(C(=O)NCCCN(CC)CC)ccc2c1=O	-0.13	0.069	-11	-1	5
CN(C)CCCN(C(=O)c1cccs1)c1nc(-c2ccccc2)cs1	0.21	-2.8	100*	13	-4
C=CCn1c(SCc2ccc(C(=O)NCCO)cc2)nc2sc(C)c(C)c2c1=O	-0.45	-1.9	23	-44	0
SMILES	KCC2 mod	ROMK primary	Lmaj promast	Calpain2 inh	WT yeast gro inh
CC(=O)c1ccc(OC(=O)C(CCS(C)(=O)=O)N2C(=O)c3ccccc3C2=O)cc1 (stereo not drawn)	0.68	nt	67*	-7	-2
COc1ccccc1NC(=O)C(C)N1CCN(C/C=C/c2ccccc2)CC1 (stereo not drawn)	nt	nt	84*	-23	11
COC(=O)CSc1nc2cc3c(cc2cc1C)OCO3	-0.094	nt	11	-10	70*
CN1CCN(CC(C)(C)NS(=O)(=O)c2ccc(Cl)cc2)CC1	-0.16	0.26	94*	0	-2
O=C(Nc1nc2cc3c(cc2s1)OCCO3)c1cccc(N2C(=O)CCC2=O)c1	-0.2	nt	55*	-69	9
COC(=O)c1ccccc1NC(=O)C1CCN(C(=O)c2cc(OC)c(OC)c(OC)c2)CC1	0.11	nt	0	-9	-13
COc1ccccc1-c1cc(C(=O)N2CCc3ccccc3C2)c2ccccc2n1	-1.4	nt	100*	-37	38
CCCOc1ccc(-c2nc(C#N)c(NCC3CCCO3)o2)cc1 (stereo not drawn)	nt	-0.43	92*	-247	8
O=C(Nc1ccccc1)Nc1ccccc1-n1ccnc1	0.016	-0.068	80*	21	3
COC(=O)C1=CN(Cc2ccc(OC)cc2)C=C(C(=O)OC)C1c1cccs1	-0.89	-0.19	100*	i	43
O=C(Nc1ccccc1)N1N=C(c2ccc(F)cc2)CC1c1ccc(F)cc1 (stereo not drawn)	0.64	nt	92*	33	46
Cc1nn2c(NCCCN(C)C)c3c(nc2c1-c1ccccc1)CCC3	nt	-0.83	100*	-34	23
Cc1cc(Cl)ccc1NC(=S)NCc1cccs1	1.9	nt	77*	13	12
CNC(=O)NNC(=O)c1onc(-c2c(Cl)cccc2Cl)c1C(=O)OC	0.25	0.12	nt	23	nt
CC1CC(C)CN(C(=O)c2cc3cc(Br)cc(Br)c3o2)C1 (stereo not drawn)	0.35	0.012	90*	34	78*
O=C(Sc1cccc2cccnc12)c1ccc(F)cc1	64*	8.7*	100*	-5	51
COc1cccc(CC2(CO)CCN(Cc3ccc4cccc(F)c4n3)CC2)c1	nt	0.018	80*	20	-7
C=C(C)C1Cc2c(C)nn(-c3ccccn3)c2C1 (stereo not drawn)	0.27	-0.32	4	17	66*
CC(=O)c1ccc(NC(=O)C2C3C=CC(C3=C(c3ccccc3)c3ccccc3)C2C(=O)O)cc1 (stereo not drawn)	0.044	1.5	52*	-75	-9
COc1cc(/C=C2/SC(=O)NC2=O)ccc1Oc1ccc([N+](=O)[O-])cc1[N+](=O)[O-]	-2.4	nt	nt	63*	nt
CCCn1c(SCC(=O)N2CCN(C(=O)c3ccco3)CC2)nc2ccccc2c1=O	0.13	0.25	2	-20	-11
CCN(CC)S(=O)(=O)c1ccc(N2CCCCC2)c(NC(=O)/C=C/c2cc(OC)c(OC)c(OC)c2)c1	0.51	-0.88	69*	-31	-29
Cc1cccc(NC(=O)NC2CC(=O)N(c3ccc4c(c3)OCCO4)C2)n1 (stereo not drawn)	-0.47	-0.075	-6	1	-5
CCN1C(=O)/C(=C/N(C(C)=O)c2ccccc2)N(c2ccccc2)C1=S	nt	-3.8*	21	2	16
